# Where “and” joins values, the source holds several entries; their conditions need not be identical. Equal values may be shown once. Inconclusive results are not listed. Where a call stands in place of a potency, no number is given. Values without a mark were called inactive. Calls of active or inactive are those of the source. Unless noted, calls follow the shape of the dose curve; as a rule, active = well fitted curve in the direction sought with a large enough effect in the repeat runs; inconclusive = weak or mixed curves; inactive = no such curve, though single readings can be large; an effect the other way counts as inactive or inconclusive.
# Legend:
# [1] = target: Retinoic acid receptor RXR-alpha (Homo sapiens) (UniProt P19793); assay: qHTS assay to identify small molecule agonists of the RXR signaling pathway (AID 1159527; calls by dose curve; also: nearly all actives have a fitted effect of over 35% in size; also: potency is read from the fitted curve at half-maximal effect); conditions: HEK293T RXRa-UAS-bla, beta-lactamase ratio, 16 h; series mostly up to 76.8 µM
# Procedure, shortened: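 Cells plated at 2,000/well, rested 5 hr at 37 C, pin-dosed with DMSO compound solutions, incubated 16 hr, then loaded with B/G FRET substrate for 2 hr at RT before dual-emission fluorescence reading.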
# [2] = qHTS assay to identify small molecule antagonists of the retinoid acid receptor (RAR) signaling pathway - cell viability counter screen (AID 1159551); conditions: C3RL4 cells viability, ATP luminescence (CellTiter-Glo), 6 h; series mostly up to 92.4 µM; also: nearly all actives have a fitted effect of over 35% in size; also: potency is read from the fitted curve at half-maximal effect
# Procedure, shortened: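 Cytotoxicity counter screen in C3RL4 cells: 6 h compound exposure with 1 uM retinol (final), viability from cellular ATP by luminescence.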
# [3] = qHTS assay to identify small molecule antagonists of the estrogen related receptor (ERR) signaling pathway - cell viability counter screen (AID 1224818); conditions: ERR reporter cell line viability counter screen; series mostly up to 46.1 µM;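 also: viability measured after 17.5 h of compound exposure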
# Procedure, shortened: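 Cells carrying the ERR pathway reporter were seeded and incubated for 6 hours before compound addition. After a 17.5-hour exposure at 37 C, live-cell protease activity was measured by CellTiter-Fluor fluorescence following 30 minutes of incubation.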
# [4] = qHTS assay to identify small molecule antagonists of the estrogen related receptor (ERR) signaling pathway (AID 1224819; also: nearly all actives have a fitted effect of over 50% in size; also: potency is read from the fitted curve at half-maximal effect); conditions: ERR reporter cell line, luciferase inhibition; series mostly up to 46.1 µM
# Procedure, shortened: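 Compounds dissolved in DMSO were pin-transferred onto ERR cells that had been plated 6 h earlier, and cells were then incubated 18 h at 37 C; signal was luciferase luminescence via One-Glo.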
# [5] = qHTS assay to identify small molecule agonists of the estrogen related receptor (ERR) signaling pathway (AID 1224820); conditions: ERR reporter cell line, luciferase agonist mode; series mostly up to 46.1 µM
# Procedure, shortened: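 Cells: ERR line from NTP, 2,000/well. Pre-incubation 6 h, 37 C/5% CO2. Compound (DMSO) pin transfer, 18 h 37 C. One-Glo, 30 min RT, luminescence.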
# [6] = tested on: estrogen-related receptor alpha (ERRalpha) with PGC-1alpha coactivator, human; assay: qHTS assay to identify small molecule antagonists of the estrogen related receptor signaling pathway with the pleiotropic PPARgamma coactivator (PGC) (AID 1224821; calls by dose curve;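 also: lower luminescence signal means antagonism of PGC/ERR signalling; nearly all actives have a fitted effect of over 50% in size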); conditions: ERR/PGC reporter cell line, luciferase, antagonist mode; series mostly up to 46.1 µM
# Procedure, shortened: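 Luminescent read-out (One-Glo, 30 min at room temperature) following 18 h treatment of PGC/ERR cells at 37 C with compounds delivered in DMSO. Cells had settled 6 h at 37 C/5% CO2 before dosing.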
# [7] = qHTS assay to identify small molecule antagonists of the estrogen related receptor signaling pathway with the pleiotropic PPARgamma coactivator (PGC) cell viability counter screen (AID 1224822;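 also: viability read after 17.5 h compound exposure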); conditions: ERR/PGC reporter cell line viability counter screen; series mostly up to 46.1 µM
# Procedure, shortened: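 Seed PGC/ERR cells (2,000/well); incubate 6 h at 37 C/5% CO2; pin-transfer compounds in DMSO; incubate 17.5 h at 37 C; add CellTiter-Fluor; after 30 min read fluorescence.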
# [8] = qHTS assay to identify small molecule antagonists of the retinoic acid receptor (RAR) signaling pathway (AID 1159552; also: nearly all actives have a fitted effect of over 50% in size; also: potency is read from the fitted curve at half-maximal effect); conditions: C3RL4 RARE luciferase reporter, retinol-stimulated, 6 h; series mostly up to 92.4 µM
# Procedure, shortened: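 Retinol at 1 uM final stimulated RARE-luciferase expression in C3RL4 cells exposed to test compounds for 6 hr at 37 C. Reduced luminescence, read 30 min after detection reagent, indicated pathway antagonism.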
# [9] = qHTS assay to identify small molecule agonists of the retinoic acid receptor (RAR) signaling pathway (AID 1159553); conditions: C3RL4 RARE luciferase reporter, agonist, 6 h; series mostly up to 73.3 µM; also: potency is read from the fitted curve at half-maximal effect
# Procedure, shortened: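 Agonist activity was scored in C3RL4 cells bearing a retinoic acid response element luciferase construct. Cells were treated with compounds for 6 hr at 37 C, and luciferase signal was measured as luminescence.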
# [10] = qHTS assay to identify small molecule agonists of the RXR signaling pathway - cell viability counter screen (AID 1159529); conditions: RXR-alpha-bla HEK293T viability, CellTiter-Glo, 16 h; series mostly up to 76.8 µM; also: potency is read from the fitted curve at half-maximal effect; nearly all actives have a fitted effect of over 50% in size
# Procedure, shortened: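 Steps: seed RXR-alpha-UAS-bla HEK 293T cells in assay medium containing 2% charcoal-stripped FBS; incubate 5 hr; add compounds in DMSO; incubate 16 hr at 37 C; after the bla read, add CellTiter-Glo and read luminescence at 30 min.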
# Sequence of Retinoic acid receptor RXR-alpha (Homo sapiens) (P19793 whole entry, looked up): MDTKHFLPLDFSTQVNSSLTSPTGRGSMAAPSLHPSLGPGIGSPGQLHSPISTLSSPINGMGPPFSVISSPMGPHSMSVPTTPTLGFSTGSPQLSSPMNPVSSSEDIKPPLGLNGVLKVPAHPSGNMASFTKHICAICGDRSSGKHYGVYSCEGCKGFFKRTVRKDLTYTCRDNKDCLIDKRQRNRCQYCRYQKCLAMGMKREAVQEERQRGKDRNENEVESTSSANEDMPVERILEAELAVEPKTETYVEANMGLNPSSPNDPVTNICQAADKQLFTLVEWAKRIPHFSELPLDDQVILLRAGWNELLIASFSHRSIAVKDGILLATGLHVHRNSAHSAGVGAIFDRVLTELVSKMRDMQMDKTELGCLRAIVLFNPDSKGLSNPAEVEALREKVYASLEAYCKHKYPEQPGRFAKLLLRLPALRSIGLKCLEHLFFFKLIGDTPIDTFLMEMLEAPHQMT
smiles,measurement,setting,value
CCCCNC(=O)NS(=O)(=O)c1ccc(C)cc1,Potency,[1],inactive
same,Potency,[2],inactive
same,outcome,[3],inactive
same,Potency,[4],inactive
same,outcome,[5],inactive
same,outcome,[6],inactive
same,Potency,[7],inactive
Nc1ccc2c(c1)CN1C(=O)c3ccccc3C1=N2,Potency,[2],14.6 µM (active)
same,"activity, negative = inhibition",[8],-41% [at 19 µM]
same,Potency,[9],0.366 µM (active)
O=c1[nH]cc(F)c(=O)[nH]1,Potency,[1],28.2 µM (active)
same,Potency,[2],inactive
same,outcome,[3],inactive
same,Potency,[7],inactive
Nc1ccc([N+](=O)[O-])cc1O,Potency,[1],inactive
same,Potency,[9],inactive
same,Potency,[7],inactive
C1=CC2C3C=CC(C3)C2C1 (stereo not drawn),Potency,[2],inactive
same,Potency,[9],inactive
same,outcome,[3],inactive
same,Potency,[4],inactive
same,outcome,[5],inactive
same,outcome,[6],inactive
same,Potency,[7],inactive
CC(C)C(=O)Nc1ccc([N+](=O)[O-])c(C(F)(F)F)c1,Potency,[1],inactive
same,Potency,[2],inactive
same,Potency,[8],inactive
same,Potency,[9],inactive
same,outcome,[3],inactive
same,Potency,[4],22.8 µM (active)
same,outcome,[5],inactive
same,Potency,[7],inactive
CCCCCCCCCCCCCCCC[N+](C)(C)Cc1ccccc1,Potency,[2],79.4 µM (active) and 62.2 µM (active) and 29.8 µM (active)
same,Potency,[8],56.2 µM (active) and 27.8 µM (active) and 23.7 µM (active)
C=C1CC[C@H](O)C/C1=C\C=C1/CCC[C@]2(C)[C@@H]([C@H](C)CCCC(C)C)CC[C@@H]12,Potency,[10],24.3 µM (active)
same,Potency,[2],inactive
same,Potency,[8],inactive
COc1ccc(OC(F)(F)F)cc1CN[C@H]1CCCN[C@H]1c1ccccc1,Potency,[2],inactive
C1CCC(C(CC2CCCCN2)C2CCCCC2)CC1 (stereo not drawn),Potency,[2],29.8 µM (active)
same,Potency,[8],9.44 µM (active)
NC(=O)n1c(O)c(C(=O)c2cccs2)c2cc(Cl)ccc21,Potency,[2],inactive
same,Potency,[8],inactive
same,Potency,[9],inactive

# From PubChem BioAssay (Tox21)
